High-throughput results as filed in PubChem.
TRPV1 ag: agonists of human vanilloid receptor 1 (TRPV1). activation, % at 8.33 µM. 320,000 compounds, 0.19% hits. AID 540275. TRPV1-expressing cells, Fluo-8 calcium influx, agonist mode. Q8NER1; in the data active means activation above about 80%; inconclusive means between about 30% and that limit
Target sequence (Q8NER1 whole entry, looked up): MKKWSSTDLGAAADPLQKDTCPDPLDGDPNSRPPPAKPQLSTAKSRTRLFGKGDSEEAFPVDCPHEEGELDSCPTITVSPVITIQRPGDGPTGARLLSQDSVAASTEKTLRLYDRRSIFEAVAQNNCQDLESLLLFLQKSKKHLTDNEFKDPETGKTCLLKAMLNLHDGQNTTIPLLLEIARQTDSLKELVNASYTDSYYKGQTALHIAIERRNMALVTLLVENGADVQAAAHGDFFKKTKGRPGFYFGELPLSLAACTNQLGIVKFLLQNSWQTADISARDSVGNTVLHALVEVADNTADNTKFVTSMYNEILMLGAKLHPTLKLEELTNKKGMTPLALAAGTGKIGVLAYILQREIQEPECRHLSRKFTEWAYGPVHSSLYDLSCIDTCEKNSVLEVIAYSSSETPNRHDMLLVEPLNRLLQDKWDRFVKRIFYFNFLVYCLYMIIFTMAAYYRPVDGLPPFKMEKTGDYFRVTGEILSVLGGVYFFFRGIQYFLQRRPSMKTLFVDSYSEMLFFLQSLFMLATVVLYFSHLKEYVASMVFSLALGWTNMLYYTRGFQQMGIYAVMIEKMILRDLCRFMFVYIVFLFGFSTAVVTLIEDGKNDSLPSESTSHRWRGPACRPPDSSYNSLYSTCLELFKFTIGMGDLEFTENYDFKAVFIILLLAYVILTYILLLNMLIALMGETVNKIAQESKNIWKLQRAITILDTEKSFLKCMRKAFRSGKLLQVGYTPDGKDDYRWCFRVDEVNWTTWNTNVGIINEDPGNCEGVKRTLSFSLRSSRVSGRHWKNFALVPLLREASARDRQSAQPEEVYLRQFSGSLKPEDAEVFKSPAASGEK
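Cells expressing TRPV1 were dye-loaded with Fluo-8 and read kinetically: 10 s baseline, 3 min after compound (agonist portion), then 2 min after EC20 capsaicin (allosteric enhancer portion). Calcium-bound dye fluorescence at 480/520 nm.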
TRPV1 potentiator: enhances activation of the human vanilloid receptor TRPV1. Q8NER1. 320,000 compounds, 0.02% hits. TRPV1-expressing cells, Fluo-8 calcium influx, capsaicin EC20 potentiation. potentiation, % at 8.33 µM; in the data active means potentiation above about 80%; inconclusive means between about 30% and that limit
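TRPV1-expressing cells were cultured overnight at 35.5C and loaded with Fluo-8 calcium dye for 40 to 90 min at room temperature. After a 10 s baseline, compound was added and calcium influx was read kinetically for 3 min (ex 480/em 520 nm).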
TRPML1 ag: human mucolipin-1 channel agonism | 410,000 compounds, 0.12% hits | TRPML1-expressing cells, Ca2+ dye fluorescence, FDSS | Q9GZU1 | activation, % (concentration not given with the values); in the data active means activation above about 50%; inconclusive means mostly about 30% to 49%
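In this qHTS format, compounds were pin-transferred onto Ca8-dye-loaded TRPML1-DL cells induced with Tet overnight, and intracellular Ca2+ fluorescence was recorded kinetically for 110 s after a 10 s baseline. A subsequent 4uM final 54-4 (EC80) addition followed by a second 110 s read served as the antagonist phase.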
TRPML1 blocker: inhibitors of human TRPML1 channel | Q9GZU1 | TRPML1-inducible cells, Ca2+ dye fluorescence, FDSS; hits give low values; inhibition of EC80 agonist-evoked calcium signal | activity change, negative = inhibition, % (no concentration beside the values) | 390,000 compounds, 0.02% hits; in the data active means activity change below about -50%; inconclusive means between about -30% and that limit;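 further: stimulus is agonist 54-4 at its EC80 concentration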
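Tet-induced TRPML1-DL cells loaded with Ca8 no-wash calcium dye were read kinetically on FDSS. Compound addition was followed by EC80 agonist 54-4 (4 uM final); inhibition was read over 110 s.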
KCNH2 3.1 inh: KCNH2 3.1 (human) potassium channel inhibition; U2OS KCNH2 3.1, thallium flux FluxOr; hits give low values; AID 720553; activity change, % (tested at about 1.8 µM); 340,000 compounds, 0.95% hits;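 active means maximum activity change below -70%; inconclusive means maximum activity change from -70% to -50%; inactive means maximum activity change above -50%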;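 further: thallium influx rate constant from kinetic fluorescence after stimulation buffer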
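Channel expression came from 3.1 mutant virus (1.77 x 10^8 /mL) applied to suspended U2OS cells for 4 h. Flux was tracked with FluxOr dye plus Red40 quencher, and kinetic rate constants normalized to controls.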
hERG WT inh: blocks the wildtype human KCNH2 potassium channel. U2OS, BacMam KCNH2, thallium flux FluxOr; hits give low values. activity change, % at 1.84 µM. 340,000 compounds, 0.37% hits. AID 720551;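 active means maximum activity change below -70%; inconclusive means maximum activity change between -70% and -50%; inactive means maximum activity change above -50%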
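U2OS cells transduced with wild-type KCNH2 virus are loaded with FluxOr dye for 45 min, and thallium flux is measured in kinetic reads before and after stimulation buffer. Rate constants are normalized to DMSO controls.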
Numbers stand for hits; i = inactive; ? = inconclusive; nt = not tested or not shown. Compounds with a hit are over-represented: about 1.3% of the library has one in this group of screens.

SMILES	TRPV1 ag	TRPV1 potentiator	TRPML1 ag	TRPML1 blocker	KCNH2 3.1 inh	hERG WT inh
O=C(CN1C(=O)CCc2cc(S(=O)(=O)N3CCOCC3)ccc21)NCc1ccccc1Cl	nt	nt	i	i	nt	nt
Cn1cc(C(=O)O)c(=O)c2cc(S(=O)(=O)N3CCCCC3)ccc21	nt	nt	i	i	nt	nt
CCCCNC(=O)Cn1c(=O)cc(C)c2c(C)nn(-c3cccc(Cl)c3C)c21	nt	nt	i	i	nt	nt
CCc1ccc(CN2CCC(n3nccc3NC(=O)c3ccccc3C)CC2)cc1	i	i	i	i	-101	i
O=C(CCSCc1ccc(Cl)cc1)NCc1cccnc1	80.5	i	i	i	i	i
CN1CCN(c2oc(/C=C/c3ccc(F)cc3)nc2C#N)CC1	nt	nt	i	i	nt	nt
O=C(CS(=O)(=O)c1cccc2nsnc12)NCc1ccccc1	nt	nt	i	i	nt	nt
Cc1oc(-c2ccc(Cl)cc2)nc1CN1CCC(C(=O)NCc2ccco2)CC1	i	i	i	i	-71.0	i
CCCCN1C2=NCCCN2c2ccccc21	i	i	i	i	i	i
CCOc1cc(-c2ccc(OC(=O)c3ccc(C)cc3)c(OC)c2)cc(=O)c2c(C)oc(C)c12	nt	nt	i	i	nt	nt
CC(C)(C)c1ccc(OCCNC(=O)Cc2ccc(F)cc2)cc1	91	i	i	i	i	i
O=C(NCc1ccccn1)C(=O)N/N=C/c1ccc2c(c1)OCO2	i	i	i	i	-106.0	i
O=C1c2ccccc2C(=O)N1CCc1nc(-c2ccccn2)no1	i	i	i	i	i	i
COc1ccc(C(=O)NC2CC2)cc1OC1CCN(Cc2cc(C)cc(C)c2)CC1	i	i	i	i	nt	i
Cc1cc(OCC(=O)N2CCc3ccccc3C2)c2c(-c3ccccc3)cc(=O)oc2c1	i	i	i	i	i	-203
C=C(C)C1CC=C(C)/C(=N/NC(=O)c2ccc(NC(=O)CCC)cc2)C1 (configuration not stated)	i	i	i	i	-87	i
CCc1ccc(CN2CCC(Oc3cc(C(=O)NC4CC4)ccc3OC)CC2)cc1	nt	nt	i	i	-97	-108
CN(C)C1=NC[C@H](Cc2ccccc2)N1CCCCc1ccccc1	i	i	i	i	-92.0	i
CC(C)(C)c1ccc(CN2C3=NCCCN3c3ccccc32)cc1	i	i	i	i	-79.7	i
Cc1sc2ccccc2[n+]1CCc1ccccc1	nt	nt	i	nt	nt	nt
O=C(CCNC(=O)C1CCN(S(=O)(=O)c2ccc(F)cc2)CC1)NCc1ccc(F)cc1	i	i	i	i	i	i
Cc1ccc(C)c(NC(=O)Cn2c(=O)n(CC3CCCO3)c(=O)c3ccccc32)c1 (configuration not stated)	nt	nt	i	i	nt	nt
Cc1ccc(-n2cc(CNCCN3CCOC3=O)c(-c3ccc(F)cc3)n2)cc1	i	i	i	i	i	i
COc1ccc(NC(=O)C(c2ccccc2)N2CCN(c3ccccn3)CC2)cc1Cl (configuration not stated)	i	i	i	i	-109.0	i
CCOc1cccc(CN2CCCC(N3CCN(c4cccc(Cl)c4)CC3)C2)c1O (configuration not stated)	i	i	i	i	-82	i
SMILES	TRPV1 ag	TRPV1 potentiator	TRPML1 ag	TRPML1 blocker	KCNH2 3.1 inh	hERG WT inh
Cc1cc(-c2ccc(C)c(S(=O)(=O)N3CCN(c4ccc([N+](=O)[O-])cc4)CC3)c2)on1	i	i	i	i	-95.6	i
CC(C)(C)n1ncc2c(=O)n(Cc3ccc(Cl)c(SC(F)(F)F)c3)cnc21	nt	nt	i	i	nt	nt
CN(C)C(=O)COC(=O)c1ccccc1OCC(=O)Nc1ccc(Br)cc1	nt	nt	i	nt	nt	nt
Cc1ccc(NC(=O)c2nc[nH]c2C(=O)Nc2ccc(C)cc2)cc1	i	i	i	i	i	-192.3
N=c1c(C(=O)NCc2ccco2)cc2c(=O)n3ccccc3nc2n1Cc1ccc(Cl)cc1	i	i	i	i	-79.9	i
O=C(Cn1c(=O)oc2cc(S(=O)(=O)NC3CCCC3)ccc21)Nc1ccc(F)c(F)c1	nt	nt	i	i	nt	nt
COc1ccc(NC(=O)c2cnc3cc(C)ccn3c2=O)c(OC)c1	nt	nt	i	i	nt	nt
COc1ccc(CN2CCCN(S(=O)(=O)c3ccc(Br)cc3)CC2)cc1	i	i	i	i	-101.6	-126.0
Cc1ccnc2c(Cl)c(Cl)ccc12	nt	nt	i	nt	nt	nt
Cc1ccc(CN(C)C(=O)CC2C(=O)NCCN2CC2CCCCC2)cc1 (configuration not stated)	i	i	i	i	i	i
CSc1nnc(CSCc2ccc(Cl)cc2Cl)n1-c1ccccc1	i	i	i	i	-84	i
Clc1cccc(-c2nnc(SC/C=C/c3ccccc3)n2Cc2ccco2)c1	i	i	i	i	-97.7	i
O=C(NCCc1ccccc1)C(c1ccccc1)N(C(=O)c1csnn1)C1CC1 (configuration not stated)	i	i	i	i	i	i
O=C(c1cc(=O)[nH]c2ccccc12)N1CCN(S(=O)(=O)c2ccc(Cl)cc2)CC1	i	i	i	i	i	-115
COc1ccc(-c2noc(CSc3nc(N)cc(=O)[nH]3)n2)cc1OC	nt	nt	i	i	nt	nt
COc1ccc(S(=O)(=O)N2CCN(Cc3ccc(Cl)cc3)CC2)cc1	i	i	i	i	i	i
Cc1cccc2cc(C(c3nnnn3C(C)(C)C)N(Cc3ccco3)CC3CCCO3)c(=O)[nH]c12 (configuration not stated)	?	i	i	i	i	i
Nc1nc(CN2CCN(Cc3ccc4c(c3)OCO4)CC2)nc(Nc2ccccc2)n1	i	?	i	i	-76.4	i
CC(C)(C)c1ccc(C(=O)Nc2ccc(NC(=O)c3ccc(Cl)c(Cl)c3)cc2)cc1	nt	nt	i	i	nt	nt
O=C(Cc1cccs1)Nc1cccc(-c2nnc(-c3ccco3)o2)c1	?	88.8	i	i	i	i
CCOC(=O)NC(=O)/C(C#N)=C\NNc1ncc(C(F)(F)F)cc1Cl	i	i	i	i	i	-71
COCc1ccc(C(=O)N(C)CC2CCCN(CCc3ccc(Cl)cc3)C2)o1 (configuration not stated)	i	i	i	i	-73.7	i
O=C(Nc1cccc2ccccc12)/C(=C\c1cccc([N+](=O)[O-])c1)NC(=O)c1cccs1	i	i	i	i	-86	-103
O=C(CCNC(=O)C1CCN(S(=O)(=O)c2ccc(F)cc2)CC1)NCc1ccc(Cl)cc1	i	i	i	i	-112.6	i
